In general, cell viability refers to a read-out of living cells in per cent, often relative to untreated cells.

Counter-ions that a name gives are not always drawn.

In this assay the test system is OCI-AML2. Nature of the assay: cell viability relative to vehicle control; higher = less cytotoxic. The note with it: 10 µM; SRSF2 genotype: P95H/wt. The gist of the method: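 Each screen used CRISPR-edited mutant and wild-type clones from four leukaemia lines. Compounds were acoustically dispensed at a single 10 µM dose, and CellTiter-Glo luminescence was read after 48 h with the supernatant first removed. Viability was analysed in Genedata Screener and given as percent of the on-plate vehicle control.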
Take `OCC1OC(OC2OC(CO)C(O)C(O)C2O)C(O)C(O)C1O` [D-(+)-Trehalose Anhydrous]: the cell viability was 99.6%. Turning to `CCCCCCCCCCCCCCCCCC[N+](C)(C)C` [Trimethyloctadecylammonium bromide], the cell viability turned out to be 0.97%. Under `CC(C)c1cc(-c2ccc(F)c3ccccc23)nc(N)n1` stands 89.7%. For the compound `Cc1nc2n(c(=O)c1CCN1CCC(c3noc4cc(F)ccc34)CC1)CCCC2` [Risperidone (Risperdal)], the cell viability stood at 98.8%. Turning to `Cc1[nH]c2ccccc2c1C1=C(NCCc2ccc(F)cc2)C(=O)N(C)C1=O`, the cell viability stood at 100%. In the case of `Cc1nc(N)sc1-c1ccnc(Nc2ccc(N3CCOCC3)cc2)n1`, the cell viability was 9.4%. For the compound `CN(C)CCC(c1ccc(Br)cc1)c1ccccn1` (centres undefined) [Brompheniramine hydrogen maleate], the cell viability turned out to be 112%.

For the compound `C[S+](CC[C@H](N)C(=O)[O-])C[C@H]1O[C@@H](n2cnc3c(N)ncnc32)[C@H](O)[C@@H]1O` (some centres undefined) [Ademetionine disulfate tosylate], the cell viability amounted to 117%. Under `CNCc1cc(-c2ccccc2F)n(S(=O)(=O)c2cccnc2)c1` [Vonoprazan Fumarate (TAK-438)] stands 97.1%; under `C=CC(=O)N1CC[C@@H](Oc2nc(Nc3ccc(N4CCC(N5CCN(C)CC5)CC4)cc3)c(C(N)=O)nc2CC)C1` [ASP8273 (Naquotinib)], 20.4%; under `CC(=O)NC[C@H]1CN(c2ccc(N3CCOCC3)c(F)c2)C(=O)O1` [Linezolid (Zyvox)], 81.4%. With `CC(C)=CCC[C@](C)(O[C@@H]1O[C@H](CO)[C@@H](O)[C@H](O)[C@H]1O)[C@H]1CC[C@]2(C)[C@@H]1[C@H](O)C[C@@H]1[C@@]3(C)CC[C@H](O)C(C)(C)[C@@H]3[C@@H](O[C@@H]3O[C@H](CO)[C@@H](O)[C@H](O)[C@H]3O[C@@H]3OC[C@@H](O)[C@H](O)[C@H]3O)C[C@]12C` [Notoginsenoside R1], the cell viability was found to be 94.6%.

Take `CC#CC(=O)Nc1ccc2ncnc(Nc3cccc(Br)c3)c2c1`: the cell viability amounted to 1.61%. With `Cc1cccc(C#Cc2ccccc2)n1`, the cell viability is 89.3%. For the compound `CO/N=C(\C(=O)N[C@@H]1C(=O)N2C(C(=O)O)=C(CSc3nnnn3C)CS[C@H]12)c1csc(N)n1` [Cefmenoxime hydrochloride], the cell viability was determined as 97.2%. Regarding `CC1(C)CC(=O)c2c(C(F)(F)F)nn(-c3ccc(C(N)=O)c(N[C@H]4CC[C@H](O)CC4)c3)c2C1`, the cell viability came to 13.9%.

`CC1(C)C=Cc2c(ccc3c2OC[C@@H](c2ccc(O)cc2O)C3)O1` [Glabridin]: the cell viability worked out at 93.6%. With `COc1cccc(-c2cc(NCc3ccc4c(c3)OCO4)nc(N)n2)c1` [Wnt agonist 1] the figure was 11%; with `CNC1CCC(N(Cc2cccc(-c3ccncc3)c2)C(=O)c2sc3ccccc3c2Cl)CC1` (centres undefined) [Smoothened Agonist (SAG) HCl], 3.18%; with `NCCCCCNCC12CC3CC(CC(C3)C1)C2` [IEM 1754 dihydrobroMide], 91.4%.

`NC(=S)c1ccncc1` [Thioisonicotinamide]: the cell viability came to 99.4%. `C[C@@]1(F)[C@H](O)[C@@H](CO)O[C@H]1n1ccc(=O)[nH]c1=O` [2'-deoxy-2'-fluoro-2'-C-methyluridine]: the cell viability amounted to 86.6%. Regarding `Nc1cccc2c1CN(C1CCC(=O)NC1=O)C2=O` (centres undefined) [Lenalidomide (CC-5013)], the cell viability was found to be 118%.

In the case of `Cc1ccccc1N1C(=O)c2cc(S(N)(=O)=O)c(Cl)cc2NC1C` (centres undefined) [Metolazone (Zaroxolyn)], the cell viability was found to be 101%. With `CCC/C=C1\OC(=O)C2=C1CCC=C2` [Ligustilide], the cell viability worked out at 64.8%.

Turning to `OC[C@@H](O)[C@@H](O)[C@H](O)[C@H](O)CO` [D-Mannitol (Osmitrol)], the cell viability stood at 97%. In the case of `CN(C)CCCN1c2ccccc2Sc2ccc(Cl)cc21` [Chlorpromazine HCl], the cell viability amounted to 25.3%. Consider `CCOC(=O)c1ccc(C#Cc2ccc3c(c2)C(C)(C)CCS3)nc1` [Tazarotene (Avage)], for which the cell viability was 14.1%. Under `OC[C@H]1O[C@@H](OCCc2ccc(O)cc2)[C@H](O)[C@@H](O)[C@@H]1O` [Salidroside (Rhodioloside)] stands 101%; under `C=C[C@]1(C)C[C@@H](OC(=O)CSC(C)(C)CNC(=O)[C@H](N)C(C)C)[C@]2(C)[C@H](C)CC[C@]3(CCC(=O)[C@H]32)[C@@H](C)[C@@H]1O` [Valnemulin HCl], 60.7%. Under `CCS(=O)(=O)CCn1c([N+](=O)[O-])cnc1C` [Tinidazole] stands 102%; under `O=C(Cc1ccc(-c2ccc(OCCN3CCOCC3)cc2)cn1)NCc1ccccc1`, 4.61%. With `COC(=O)C1=C(C)NC(C)=C(C(=O)OCCN2CCN(C(c3ccccc3)c3ccccc3)CC2)C1c1cccc([N+](=O)[O-])c1` (centres undefined) [Manidipine dihydrochloride (CV-4093)], the cell viability was determined as 42.5%. With `O=S(=O)(O)c1cc(O)ccc1O` [Calcium Dobesilate], the cell viability was found to be 104%. In the case of `CC(=O)OCC(=O)[C@@]1(O)[C@H](C)C[C@H]2[C@@H]3CCC4=CC(=O)C=C[C@]4(C)[C@@]3(F)[C@@H](O)C[C@@]21C` [Dexamethasone acetate], the cell viability came to 106%. With `O=C([O-])c1ccccc1O.[Na+]` [Sodium salicylate] the figure was 91.2%. As for `C=C1C(=O)O[C@@H]2C[C@@]3(C)CCCC(=C)[C@@H]3C[C@H]12` [Isoalantolactone], the cell viability is 1.8%.

`c1ccc(Cn2c(-c3ccc(OCC(C4CCNCC4)n4c(-c5ccccc5)nc5ccccc54)cc3)nc3ccccc32)cc1` (centres undefined) [Deltarasin]: the cell viability came to 0.24%. Regarding `O=C(Nc1ccccc1-c1cn2c(CN3CCNCC3)csc2n1)c1cnc2ccccc2n1`, the cell viability worked out at 0.14%.

(Values after the supplement of paper PMC10981050.)
